Source: PubChem BioAssay (several laboratories)
Only some compounds are listed: those with a hit (about 6.9% of all), similar ones and a draw of the others.
MPTP block: permeability transition pore inhibition. isolated mouse mitochondria, Ca2+ swelling absorbance, 30 min. inhibition, % at 10 µM. actives 1.4% (n = 360,000);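 active means inhibition of 50% or more, scaled per plate between neutral and stimulator controls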
Beta cell apopt: blocks beta cell apoptosis. actives 0.8% (n = 300,000). INS-1E cytokine-induced death, ATP luminescence, 48 h; percent of positive-control rescue, neutral wells zero. protection from apoptosis, % (test concentration not listed);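 active means Every replicate reaches about 75%, or at least half do and their mean reaches it too, limit read from the data; inconclusive means At least half of replicates reach the limit but their mean does not; inactive means Under half of replicates reach the limit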;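 further: higher means more ATP so stronger rescue from cytokine killing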
CSC inhib: cancer stem cell inhibition; cancer stem cell-like cells viability, luminescence; actives 1.1% (n = 300,000); inhibition, % at 7.5 µM; in the data active means inhibition above about 75%; inconclusive means no clear call, values can overlap the other calls; tested in HMLE shEcad cells
SKKanGAS inh: blocks kanamycin growth of S. pyogenes SKKanGAS strain. inhibition, % at 7.5 µM. BacTiter-Glo, 6 h. actives 1.3% (n = 300,000);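 active means mean replicate score, as percent of positive control median, at least 50; inconclusive means mean below 50 but one replicate at or above 50; inactive means mean and every replicate below 50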;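 further: strain carries kanamycin resistance gene driven by streptokinase promoter and grows in 40 µg/ml kanamycin; loss of luminescence reflects streptokinase promoter inhibition or plain growth inhibition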
Mdm2 MdmX PPI: human Mdm2/MdmX binding inhibition; actives 3% (n = 330,000); SaOS-2 split-luciferase Mdm2/MdmX complementation, luminescence; inhibition, % at 8 µM; O15151+Q00987;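 active means inhibition of at least 50% at 8 µM in the primary screen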
Target sequence (O15151 whole entry, looked up): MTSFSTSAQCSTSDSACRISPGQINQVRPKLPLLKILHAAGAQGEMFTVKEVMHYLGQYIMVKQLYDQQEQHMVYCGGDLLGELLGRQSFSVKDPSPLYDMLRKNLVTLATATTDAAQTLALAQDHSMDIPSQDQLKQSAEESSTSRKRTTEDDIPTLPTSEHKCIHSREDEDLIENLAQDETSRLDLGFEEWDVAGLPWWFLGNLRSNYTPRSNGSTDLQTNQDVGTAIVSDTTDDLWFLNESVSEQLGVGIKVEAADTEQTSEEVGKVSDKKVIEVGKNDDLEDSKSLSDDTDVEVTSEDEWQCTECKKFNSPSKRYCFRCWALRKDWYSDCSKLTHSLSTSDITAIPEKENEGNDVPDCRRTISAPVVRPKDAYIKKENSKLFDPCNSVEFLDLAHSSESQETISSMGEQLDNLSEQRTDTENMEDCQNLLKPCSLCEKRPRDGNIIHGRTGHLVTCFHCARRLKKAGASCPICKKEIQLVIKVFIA
Target sequence (Q00987 whole entry, looked up): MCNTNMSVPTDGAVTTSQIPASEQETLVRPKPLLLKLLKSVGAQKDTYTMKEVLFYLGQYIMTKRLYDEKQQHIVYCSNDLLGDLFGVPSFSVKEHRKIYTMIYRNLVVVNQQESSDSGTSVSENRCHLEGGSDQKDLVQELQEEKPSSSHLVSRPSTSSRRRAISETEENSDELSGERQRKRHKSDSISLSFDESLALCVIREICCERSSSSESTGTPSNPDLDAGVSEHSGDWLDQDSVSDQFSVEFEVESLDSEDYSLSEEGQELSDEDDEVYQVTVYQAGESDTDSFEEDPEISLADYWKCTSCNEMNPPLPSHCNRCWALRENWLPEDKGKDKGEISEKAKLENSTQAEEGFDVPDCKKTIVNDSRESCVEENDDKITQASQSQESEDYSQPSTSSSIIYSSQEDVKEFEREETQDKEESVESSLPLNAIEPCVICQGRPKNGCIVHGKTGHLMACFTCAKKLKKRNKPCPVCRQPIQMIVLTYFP
NR3A LBD binder: modulators (binders) of human NR3A ligand-binding domain; NR3A LBD differential scanning fluorimetry, Tm shift; 0% = protein alone, 100% = glycine-bound protein; Tm shift relative to glycine control, % at 25 µM; actives 2.5% (n = 340,000); AID 1259313;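 active means melting temperature shift of at least 10% of the positive control shift, at one fixed dose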
Mdm2 MdmX conf: human Mdm2/MdmX binding inhibition, confirmed. inhibition, % at 8 µM. AID 489028. actives 55% (n = 10,000). luminescent assay. shares compounds with Mdm2 MdmX PPI; in the data active means inhibition above about 40%
FLuc counter: counter-screen for Mdm2/MdmX inhibitors: full-length luciferase. shares compounds with Mdm2 MdmX PPI. AID 504607. SaOS-2 full-length luciferase counterscreen, luminescence. actives 77% (n = 6,200). inhibition, % at 8 µM;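 active means mean inhibition at 8 µM reaching about 37%, which flags the compound as non-specific, limit read from the data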;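 further: p53-null SaOS-2 cells with luciferase driven by a doxycycline-inducible promoter; compound on cells about two nights before reading with doxycycline added after day one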
Of the large screens only hits and unclear results are named; the others gave an inactive call (follow-up assays come after a bar, where shown).

CC(C)N(Cc1nccn1C)C(=O)c1cc(COc2ccc3ncccc3c2)on1	none
COc1ccccc1NC(=O)c1ccccc1C(=O)Nc1ccccc1OC	none
Cc1cc(C(=O)N/N=C/c2ccc3c(c2)OCO3)c(C)n1-c1ccc(F)cc1	none
c1ccc(-c2ccc(-c3nc(-c4ccccn4)no3)cc2)cc1	Mdm2 MdmX PPI 96.6 | Mdm2 MdmX conf 88.8 | FLuc counter inactive
Cc1c(CC(=O)NCCCC(=O)O)c(=O)oc2cc3c(cc12)CCC(C)(C)O3	none
O=C1C(Cl)=C(NC(=O)c2ccccc2)C(=O)C(Cl)=C1NC(=O)c1ccccc1	Mdm2 MdmX PPI 87.1 (no result: Beta cell apopt, CSC inhib) | Mdm2 MdmX conf 41.5 | FLuc counter inactive
CCC1(C)NC(=O)N(CC(=O)NCC(=O)Nc2c(C)cc(C)cc2C)C1=O (centres undefined)	none (no result: SKKanGAS inh)
COc1cc(OC)c2c(-c3cccc(-c4ccc(NC(C)=O)cc4)c3)cc(=O)oc2c1	Mdm2 MdmX PPI 60 (no result: Beta cell apopt, CSC inhib, SKKanGAS inh) | Mdm2 MdmX conf 63 | FLuc counter 79
CC(C)c1ccc(OCC(=O)NNC(=S)NC(=O)c2ccco2)c(Br)c1	SKKanGAS inh 116.7, Mdm2 MdmX PPI 50.4 | Mdm2 MdmX conf 42.8 | FLuc counter 71.1
Cc1cc(OCC(=O)N2CCN(c3ccccc3)CC2)c2c(C)c(C)c(=O)oc2c1	Mdm2 MdmX PPI 64.1 | Mdm2 MdmX conf 66.5 | FLuc counter 86.7
COCCCN=C1NN=C(c2cc(C)n(Cc3ccccc3Cl)c2C)CS1	Mdm2 MdmX PPI 79 | Mdm2 MdmX conf 76 | FLuc counter 80
C/C(=N\NC(=O)c1c(Cl)c(C)nn1C)c1ccc(NC(=O)C2CCC2)cc1	Mdm2 MdmX PPI 56 | Mdm2 MdmX conf 75 | FLuc counter 67
O=C(NCc1ccccc1)c1onc(CSc2ccccc2)c1C(=O)NCC1CC1	Mdm2 MdmX PPI 55 | Mdm2 MdmX conf 50 | FLuc counter 81
N=c1n(Cc2ccccc2Cl)c2ccccc2n1CC(O)c1ccco1 (centres undefined)	none
O=C(Nc1ccc(Cl)c(S(=O)(=O)N2CCCC2)c1)c1cc(=O)[nH]c2ccccc12	Mdm2 MdmX PPI 51.6 (no result: SKKanGAS inh) | Mdm2 MdmX conf inactive
O=C1CCCN1CCCNc1nc2c(S(=O)(=O)c3ccc(Br)cc3)nnn2c2ccccc12	none
COc1cc(/C=N/O)ccc1OCc1ccc(Cl)cc1	none (no result: MPTP block, NR3A LBD binder)
CCNc1ccc(P(=O)(c2ccccc2)c2ccccc2)cc1	none
COc1ccc(-n2nnnc2CNC(=O)C(=O)c2c[nH]c3ccccc23)cc1	none (no result: Beta cell apopt)
O=C(Nc1cccc(-c2cnc3ccccc3n2)c1)c1cccc(NC(=O)c2ccco2)c1	Mdm2 MdmX PPI 68.0 (no result: CSC inhib) | Mdm2 MdmX conf 64.8 | FLuc counter 88.3
CCc1ccc(NC(=O)Cn2c(=O)c3cccn3c3ccccc32)cc1	Mdm2 MdmX PPI 66.4 | Mdm2 MdmX conf 60.5 | FLuc counter 54.6
CC(Nc1nc(-c2ccc(F)cc2)cs1)c1nc2cc(Cl)c(N3CCCCC3)cc2n1CCCO (centres undefined)	Mdm2 MdmX PPI 74.8 | Mdm2 MdmX conf inactive
COC(=O)c1ccc2c(=O)n(CCCCCC(=O)O)c(=O)[nH]c2c1	none
NC(=O)C1CCN(CC(=O)NC(=O)NC2CCCC2)CC1	none
COc1cc(/C=C2/C(=O)N(C)C(=S)N2C)ccc1OCc1cccc(F)c1	Mdm2 MdmX PPI 88 | Mdm2 MdmX conf inactive
O=S(=O)(Nc1ccc(-n2cnnn2)cc1)c1cccc(Cl)c1	none (no result: Beta cell apopt, CSC inhib, SKKanGAS inh)
COc1ccc(NS(=O)(=O)c2cc([N+](=O)[O-])ccc2N/N=C\c2c(C)[nH]c3ccccc23)cc1	Mdm2 MdmX PPI 76.7, NR3A LBD binder 28.3 | Mdm2 MdmX conf inactive
NCCCC[C@H]1CNC(=O)C(=O)N1CCC12CC3CC(CC(C3)C1)C2	none
CC(C)(C)C(=O)/C=c1\s/c(=C\c2ccc(-c3ccc([N+](=O)[O-])cc3)o2)c(=O)n1CC(=O)NC(N)=O	Mdm2 MdmX PPI 68 | Mdm2 MdmX conf 58 | FLuc counter 54
COc1ccc2c(c1)CC/C2=N\OC(=O)c1cccc(C)c1	Mdm2 MdmX PPI 97 | Mdm2 MdmX conf 55 | FLuc counter inactive
COc1ccc(NC(=O)N(C)C[C@H]2Oc3ccc(NC(=O)CCN4CCOCC4)cc3C(=O)N([C@@H](C)CO)C[C@H]2C)cc1	none (no result: CSC inhib, SKKanGAS inh)
Cn1c(C(=O)NCc2ccccc2)cc2oc3ccccc3c21	Mdm2 MdmX PPI 88.5 | Mdm2 MdmX conf 86.8 | FLuc counter inactive
COc1cccc(CNc2nc3cc(-c4cccc(Cl)c4)sc3c(=O)n2C)c1	none (no result: Beta cell apopt, CSC inhib, SKKanGAS inh, Mdm2 MdmX PPI, NR3A LBD binder)
COC(=O)C1=C(C(=O)OC)[C@@H]2N(C)c3ccc(OC)cc3[C@@]23C[C@@H](C(=O)OC)N(C(=O)c2cc(C)oc2C)C3=N1	none (no result: MPTP block)
COc1ccc2c(c1)CC/C2=N\OC(=O)c1ccccc1C	Mdm2 MdmX PPI 100 (no result: Beta cell apopt) | Mdm2 MdmX conf inactive | FLuc counter inactive
CSc1ccc(-c2nc3cnccn3c2Nc2ccc3c(c2)OCO3)cc1	Mdm2 MdmX PPI 54.8 | Mdm2 MdmX conf inactive
Cc1nn(-c2ccc3ccccc3c2)c(=O)c2ccccc12	none
CC(=O)n1cc([C@H]2C=C(C(=O)Nc3ccccc3)O[C@@H](OCc3ccc(CO)cc3)C2)c2ccccc21	Mdm2 MdmX PPI 73.0 | Mdm2 MdmX conf inactive | FLuc counter 70.5
C/C=C(\C)C(=O)OC1CC(C)(C)C[C@H]2C3=CC[C@@H]4[C@@]5(C)CCC(O[C@@H]6O[C@@H](C(=O)O)[C@@H](O)C(O[C@@H]7OC[C@H](O)[C@@H](O)[C@@H]7O[C@@H]7OC(CO)C(O)[C@@H](O)[C@@H]7O)C6O[C@@H]6OC(CO)C(O)C(O)C6O)[C@@](C)(CO)[C@@H]5CC[C@]4(C)[C@]3(C)CC(O)[C@@]12CO (some centres undefined)	Mdm2 MdmX PPI 55 (no result: CSC inhib, SKKanGAS inh) | Mdm2 MdmX conf inactive | FLuc counter 48
O=C(COc1ccccc1)N(Cc1nnc(-c2ccccc2Cl)o1)C1CC1	none (no result: Beta cell apopt)
CCN(CC)Cc1c(C(=O)N/N=C/c2ccc(C)o2)nnn1-c1nonc1N	none
COc1ccc(Cl)cc1C(=O)O/N=C(\N)c1ccc(Cl)cc1	Mdm2 MdmX PPI 71, NR3A LBD binder 20 | Mdm2 MdmX conf 45 | FLuc counter 81
S=c1[nH]nc(COc2ccccc2)n1/N=C/C=C/c1ccccc1	none
O=C(CSc1ccc2nnc(-c3ccc(Cl)cc3)n2n1)N1CCCc2ccccc21	Mdm2 MdmX PPI 84 | Mdm2 MdmX conf inactive | FLuc counter 90
COc1cc(OC)c(C(=O)O/N=C(\N)c2ccc(C)cc2)cc1OC	Mdm2 MdmX PPI 69 | Mdm2 MdmX conf 43 | FLuc counter 104
O=C(CCc1nnc2ccc(NCc3ccccc3Cl)nn12)NC1CCCCC1	none
Nc1ccc(-c2nnn(Cc3ccccc3F)n2)cc1	none
Cc1csc(NC(=O)COc2ccc3c(C)cc(=O)oc3c2)n1	Mdm2 MdmX PPI 67 | Mdm2 MdmX conf inactive
